The campaign covered roughly 100,000 compounds. About 4,200 (4.2%) were called active.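 Rule for the calls: active = single-dose well whose peak fluorescence ratio is a statistical outlier from its plate by either plate-standardised score or position-corrected B-score; inactive = the rest.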 For the sample, actives were picked, then their nearest neighbours and some compounds at random.

Voltage-dependent T-type calcium channel subunit alpha-1H (Homo sapiens), sequence (O95180 whole entry, looked up): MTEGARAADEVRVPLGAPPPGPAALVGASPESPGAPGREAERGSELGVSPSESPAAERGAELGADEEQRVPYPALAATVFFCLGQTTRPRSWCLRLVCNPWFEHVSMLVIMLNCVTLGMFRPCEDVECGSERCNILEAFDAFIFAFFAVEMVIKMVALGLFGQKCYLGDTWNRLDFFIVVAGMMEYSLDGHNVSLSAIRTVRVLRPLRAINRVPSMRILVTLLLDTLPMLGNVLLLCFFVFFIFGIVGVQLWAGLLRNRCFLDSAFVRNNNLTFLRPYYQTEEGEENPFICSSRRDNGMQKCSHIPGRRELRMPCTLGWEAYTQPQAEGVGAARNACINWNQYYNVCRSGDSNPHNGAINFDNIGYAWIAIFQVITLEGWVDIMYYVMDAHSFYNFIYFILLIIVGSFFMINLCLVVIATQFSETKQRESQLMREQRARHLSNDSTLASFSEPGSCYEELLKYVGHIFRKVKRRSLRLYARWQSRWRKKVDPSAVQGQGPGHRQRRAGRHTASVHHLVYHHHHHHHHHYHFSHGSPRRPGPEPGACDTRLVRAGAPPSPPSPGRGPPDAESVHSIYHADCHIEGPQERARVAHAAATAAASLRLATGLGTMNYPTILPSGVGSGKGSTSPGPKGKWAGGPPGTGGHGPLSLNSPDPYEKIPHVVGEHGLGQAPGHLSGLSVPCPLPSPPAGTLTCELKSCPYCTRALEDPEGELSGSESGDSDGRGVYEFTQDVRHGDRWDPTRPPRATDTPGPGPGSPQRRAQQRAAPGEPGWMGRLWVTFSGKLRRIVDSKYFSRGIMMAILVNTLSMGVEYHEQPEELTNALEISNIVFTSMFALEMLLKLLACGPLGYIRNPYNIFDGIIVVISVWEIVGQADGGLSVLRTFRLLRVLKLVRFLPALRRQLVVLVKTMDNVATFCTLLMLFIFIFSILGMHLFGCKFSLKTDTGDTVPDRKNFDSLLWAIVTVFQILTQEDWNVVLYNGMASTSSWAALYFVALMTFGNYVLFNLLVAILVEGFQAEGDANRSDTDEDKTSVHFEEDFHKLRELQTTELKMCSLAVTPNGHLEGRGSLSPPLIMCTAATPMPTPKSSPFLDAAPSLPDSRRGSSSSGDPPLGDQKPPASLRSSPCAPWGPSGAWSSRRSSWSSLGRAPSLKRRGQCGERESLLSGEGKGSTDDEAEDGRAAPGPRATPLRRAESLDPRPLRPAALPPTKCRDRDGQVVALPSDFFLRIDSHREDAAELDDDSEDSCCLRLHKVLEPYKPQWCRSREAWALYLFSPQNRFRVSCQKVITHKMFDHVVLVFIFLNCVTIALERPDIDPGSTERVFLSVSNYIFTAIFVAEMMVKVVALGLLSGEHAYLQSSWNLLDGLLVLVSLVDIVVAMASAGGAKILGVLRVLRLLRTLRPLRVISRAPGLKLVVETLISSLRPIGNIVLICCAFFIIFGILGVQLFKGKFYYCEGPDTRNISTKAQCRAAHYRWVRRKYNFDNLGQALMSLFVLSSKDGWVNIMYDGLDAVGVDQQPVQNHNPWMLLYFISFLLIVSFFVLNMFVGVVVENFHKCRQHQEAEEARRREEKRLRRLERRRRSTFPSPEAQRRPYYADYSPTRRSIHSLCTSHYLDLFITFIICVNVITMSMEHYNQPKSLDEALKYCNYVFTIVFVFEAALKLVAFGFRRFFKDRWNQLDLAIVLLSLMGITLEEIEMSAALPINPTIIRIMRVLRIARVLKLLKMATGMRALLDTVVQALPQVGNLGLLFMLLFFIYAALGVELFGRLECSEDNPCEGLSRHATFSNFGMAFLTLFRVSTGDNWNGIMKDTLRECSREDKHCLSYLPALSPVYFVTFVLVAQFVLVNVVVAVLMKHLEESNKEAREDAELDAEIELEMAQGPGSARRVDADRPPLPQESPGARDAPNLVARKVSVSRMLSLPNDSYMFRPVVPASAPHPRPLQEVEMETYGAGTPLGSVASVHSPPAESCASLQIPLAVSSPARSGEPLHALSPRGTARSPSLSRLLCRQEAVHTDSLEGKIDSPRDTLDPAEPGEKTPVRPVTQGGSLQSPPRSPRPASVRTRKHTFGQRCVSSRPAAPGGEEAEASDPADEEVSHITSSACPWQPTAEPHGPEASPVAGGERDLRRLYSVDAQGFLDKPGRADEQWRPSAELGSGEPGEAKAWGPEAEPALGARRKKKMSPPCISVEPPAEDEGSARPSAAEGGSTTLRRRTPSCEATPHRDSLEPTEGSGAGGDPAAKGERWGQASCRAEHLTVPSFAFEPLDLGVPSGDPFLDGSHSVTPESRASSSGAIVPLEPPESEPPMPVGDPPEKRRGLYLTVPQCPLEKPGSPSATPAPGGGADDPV

This assay addresses Voltage-dependent T-type calcium channel subunit alpha-1H (Homo sapiens) (UniProt O95180). Kind of assay: Cav3.2 calcium influx blockers – cell-based, Fluo-4 calcium fluorescence, FDSS, MLSMR library, primary screen (AID 449739). The following applies: Cav3.2-expressing cells, at 10 µM, active compounds read low.
`COc1ccccc1C1=CC(=O)CCC1`: the B-score is 1.41 (inactive). The value for `O=C(NCCCCCCCCCNC(=O)C(F)(F)F)C(F)(F)F` was -0.288 (inactive). As to `Cc1cc(C(=O)CSc2nc(N)cc(=O)[nH]2)c(C)n1CCc1ccc(Cl)cc1`, the B-score is 0.737 (inactive).

For the compound `CS(=O)(=O)N(CC(=O)Nc1ccc(Cl)c(Cl)c1)C1CCCCC1`, the B-score was -4.14 (active). As to `O=C(Cc1ccccc1)N/N=C/c1ccc(Cl)cc1Cl`, the B-score was -0.673 (inactive). Then `CCOC(=O)N1CCN(C(=O)CN(C2CCCCC2)S(C)(=O)=O)CC1`, with -0.0305 (inactive); and `Cc1nn(CC(=O)Nc2nc3ccccc3s2)c(C)c1[N+](=O)[O-]`, with -1.65 (inactive); and `O=C(CSCc1ccc([N+](=O)[O-])cc1)Nc1cccc(C(=O)Nc2ccccc2C(=O)O)c1`, with -1.32 (inactive). Regarding `CC(C)=CCc1c(O)c(CC=C(C)C)c2occ(-c3ccc(O)cc3)c(=O)c2c1O`, the B-score is -0.844 (inactive). Then `CC1=NN(C(=O)Cc2ccc(C)cc2)C(O)(c2cccnc2)C1` (centres undefined), with 0.437 (inactive). Then `COc1ccc(C(=O)Nc2ccc(S(=O)(=O)NC(C)C)cc2)cc1`, with 1.46 (inactive). On to `CCO[C@H]1OC(C(=O)O)=C[C@@H](C2CCCCC2)[C@@H]1CCCO`, for which the B-score is -0.908 (inactive).

On to `CCOc1ccc(N(CC(=O)OC)S(=O)(=O)c2c(C)noc2C)cc1`, for which the B-score is -5.9 (active). Consider `Cc1cccc(N(CC(=O)N2CCOCC2)S(C)(=O)=O)c1`, for which the B-score was 0.326 (inactive). Then `COc1ccc(Br)cc1/C=N/n1c(C)nnc1C`, with 0.564 (inactive). Then `CCN1C(=O)N[C@@H](c2ccccc2)[C@H](C(C)=O)[C@H]1C`, with 0.0204 (inactive); and `CCCCOc1ccc(N(CC(=O)NCC2CCCO2)C(=O)CCC(=O)Nc2cc(C)ccn2)cc1` (centres undefined), with -9.41 (active); and `O=C(CSc1nnc(-c2cccnc2)n1CCc1ccccc1)NCc1ccccc1`, with 0.107 (inactive). Then `O=C(Nc1ccccc1)O/N=C1\CCCCC1c1ccc([N+](=O)[O-])cc1[N+](=O)[O-]` (centres undefined), with -1.88 (inactive); and `FC(F)(F)c1cc(C(F)(F)F)c2ccc(N3CCN(c4ccccc4)CC3)nc2n1`, with -0.29 (inactive).

Take `CC(C)=CC(=O)Nc1nnc(-c2ccc(F)cc2)s1`: the B-score is 0.294 (inactive). For `O=C(CCc1ccc(S(=O)(=O)NC2CCCCC2)cc1)NCc1ccccc1`, the B-score is -2.7 (inactive). Then `COc1ccc(-c2nc(CS(=O)CC(=O)N3CCc4ccccc4C3)c(C)o2)cc1` (centres undefined), with 0.115 (inactive); and `O=C(Cc1ncc(C(F)(F)F)cc1Cl)Nc1cccc(Br)c1`, with -4.67 (active); and `COc1cccc(CNc2nc3nc4c(c(=O)n3[nH]2)CCC4)c1`, with -0.11 (inactive). For `O=c1c2ccccc2nc2n1C(CSc1ccc(F)cc1)CN2` (centres undefined), the B-score was 1.22 (inactive).

Regarding `O=[N+]([O-])c1ccccc1NCc1ccc(Cl)cc1`, the B-score was -0.134 (inactive). Take `CC(C)=CCC/C(C)=C/C(=O)O`: the B-score was 0.444 (inactive).

On to `CC(NC(=O)Nc1ccccc1)C(c1cccs1)N1CCN(c2ccccc2)CC1` (centres undefined), for which the B-score was -0.634 (inactive). Then `CCN(CC)S(=O)(=O)c1cc([N+](=O)[O-])ccc1NNC(=O)Nc1ccccc1`, with -4.53 (active); and `O=C1N=C(N2CCCC2)S/C1=C\c1cccc(Br)c1`, with 0.36 (inactive); and `C=CCn1c(SCc2c(C(=O)OC)sc(N)c2C(=O)OC)nnc1-c1ccc(Cl)cc1`, with -3.5 (active).

As to `Cc1ccc(-n2c(SCC(=O)Nc3ccc4c(c3)OCO4)nnc2-c2ccoc2C)cc1`, the B-score was -0.45 (inactive). Then `CS(=O)(=O)N(CC(=O)N1CCN(Cc2ccc3c(c2)OCO3)CC1)c1ccc2c(c1)OCO2`, with 1.42 (inactive). Take `COc1ccc(Cl)cc1NC(=O)c1oc(C)nc1C`: the B-score is -0.339 (inactive). Then `NC(=O)CSc1c[nH]c2ccccc12`, with 0.666 (inactive). As for `Cc1ccc(SCC2=NNC(=O)C2)cc1`, the B-score was -0.242 (inactive). Then `Cc1nn(C)cc1C(=O)NNC(=S)Nc1ccc(Cl)cc1`, with -0.0884 (inactive); and `CC1CCN(c2nc3c(c(=O)[nH]c(=O)n3C)n2CCCc2ccccc2)CC1`, with -5.1 (active); and `CC(C)(C)n1nc(Cc2cccc3ccccc23)c(C#N)c1N`, with -1.32 (inactive). The value for `CC1CCN(C(NC(=O)c2ccco2)C(=O)c2ccccc2)CC1` (centres undefined) was -1.33 (inactive); that for `COc1cccc(NC(=O)c2ccccc2SC)c1` was 0.424 (inactive).

For `CC(C)C(c1nnnn1C1CCCC1)N1CCN(c2ccccc2F)CC1` (centres undefined), the B-score was -2.85 (inactive). Then `COCCOCCn1cnc2ccccc21`, with 0.734 (inactive). Then `Cc1cccc(C(=O)Nc2ccccc2-c2nnn(CC(=O)Nc3ccc4c(c3)OCCO4)n2)c1`, with 0.0432 (inactive); and `C=CCn1c(SCC(=O)NCc2ccccc2)nnc1-c1cc(Br)ccc1O`, with -6.89 (active). The value for `COc1cccc(/C=N/NC(=O)C(=O)N2CCCC2)c1` was 1.2 (inactive); that for `Cc1cccc(NC(=S)NCc2ccc3[nH]c4c(c3c2)CCCC4)c1` was -3.54 (inactive). Regarding `CCCCN=C1N/C(=C\c2ccco2)C(=O)N1c1ccccc1`, the B-score is 0.203 (inactive). For the compound `O=C(NCCC1=CCCCC1)C1CCN(Cc2cnn(-c3ccccc3)c2-n2cccc2)CC1`, the B-score was -5.79 (active).

As for `O=S(=O)(c1cnccc1N1CCN(/N=C/c2ccc(Br)cc2)CC1)N1CCCCC1`, the B-score is -0.791 (inactive). The value for `CCN1CCN(CCCCOc2ccccc2F)CC1` was 0.893 (inactive); that for `N#Cc1c(NC(=O)CSc2nc3ccccc3c(=O)n2Cc2ccco2)sc2c1CCCC2` was -5.99 (active); that for `CCCCCCNS(=O)(=O)c1ccccc1Br` was -1.42 (inactive). With `O=C(c1ccc(-n2cnnn2)cc1)N1CCN(C(c2ccccc2)c2ccccc2)CC1`, the B-score was -4.29 (active). Then `COc1cc(/C=N\NC(=O)CNC(=O)c2cccc([N+](=O)[O-])c2)ccc1O`, with 0.194 (inactive). Take `COc1ccc(OCC(=O)NN2Cc3ccccc3C2=N)cc1`: the B-score was 0.0596 (inactive). The value for `Oc1ccc2ccc3cccc[n+]3c2c1` was -10 (active). The value for `Cc1ccc(NC(=S)NC(=O)c2ccc(-c3ccccc3)cc2)cc1` was -0.678 (inactive).

Source of the values: PubChem BioAssay AID449739 (Vanderbilt High Throughput Screening Facility, 2010).
